# Among all 310,000 compounds or so, about 14,000 (4.5%) showed an effect of 50% or more. Effects have a minus sign here. Shown is part of a subset that was picked to be rich in strong results.
# Molecular target: human ether-à-go-go-related gene (hERG) potassium channel (human, UniProt Q12809)
# Assay: primary screen, population patch clamp on CHO cells stably expressing hERG; higher = less effect of the substance
# 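Note: peak tail current of the secondary pulse compared with the same well before compound.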
# human ether-à-go-go-related gene (hERG) potassium channel, sequence (Q12809 whole entry, looked up): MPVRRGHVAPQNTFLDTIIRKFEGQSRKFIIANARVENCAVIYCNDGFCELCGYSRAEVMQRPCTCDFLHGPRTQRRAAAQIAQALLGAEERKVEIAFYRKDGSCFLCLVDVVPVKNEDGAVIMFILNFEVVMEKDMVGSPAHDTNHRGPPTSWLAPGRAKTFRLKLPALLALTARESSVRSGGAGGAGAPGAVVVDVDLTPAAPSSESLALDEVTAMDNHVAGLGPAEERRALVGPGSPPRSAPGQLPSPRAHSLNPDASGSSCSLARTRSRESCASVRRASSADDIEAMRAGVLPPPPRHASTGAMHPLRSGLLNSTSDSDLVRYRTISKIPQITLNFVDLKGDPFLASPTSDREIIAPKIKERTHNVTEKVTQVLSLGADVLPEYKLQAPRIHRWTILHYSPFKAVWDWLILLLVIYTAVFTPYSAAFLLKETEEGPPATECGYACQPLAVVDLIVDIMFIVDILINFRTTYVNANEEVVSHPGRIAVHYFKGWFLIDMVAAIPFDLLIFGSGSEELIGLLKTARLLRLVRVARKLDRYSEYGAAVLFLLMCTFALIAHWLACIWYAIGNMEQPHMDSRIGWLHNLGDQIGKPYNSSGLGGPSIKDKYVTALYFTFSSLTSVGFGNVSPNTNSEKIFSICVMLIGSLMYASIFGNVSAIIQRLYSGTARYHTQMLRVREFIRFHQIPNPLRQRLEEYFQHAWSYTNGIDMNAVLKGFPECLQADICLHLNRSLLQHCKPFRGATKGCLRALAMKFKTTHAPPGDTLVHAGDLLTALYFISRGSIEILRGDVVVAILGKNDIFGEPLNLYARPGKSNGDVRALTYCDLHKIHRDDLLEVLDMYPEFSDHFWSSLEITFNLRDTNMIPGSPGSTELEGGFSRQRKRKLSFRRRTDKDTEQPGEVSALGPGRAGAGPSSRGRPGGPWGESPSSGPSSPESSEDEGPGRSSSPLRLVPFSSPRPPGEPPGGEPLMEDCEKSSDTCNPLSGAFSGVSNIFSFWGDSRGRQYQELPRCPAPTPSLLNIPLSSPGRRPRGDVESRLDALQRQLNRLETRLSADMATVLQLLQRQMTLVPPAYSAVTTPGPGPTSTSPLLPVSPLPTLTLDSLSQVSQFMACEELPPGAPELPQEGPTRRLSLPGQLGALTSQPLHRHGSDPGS
row,Compound,"hERG current change (%, negative = inhibition) at 10uM [%]"
1,COCCN1Cc2cccc(C(=O)Nc3ccc4c(c3)OCCO4)c2C1=O,-5.24
2,CC1CCN(c2nc3ccccc3nc2C(C#N)C(=O)NC2CCCCC2)CC1 (stereo not shown),10.1
3,O=C(CN1C(=O)CSc2ncccc21)N1CCOCC1,-6.66
4,O=C(Cn1c(=S)[nH]c2ccccc2c1=O)NCCc1ccccc1,16
5,Cc1cc(NCCCN2CCOCC2)n2ncc(-c3ccc(Cl)cc3)c2n1,0.66
6,COc1cc(/C=N/NC(=O)[C@H](Cc2c[nH]c3ccccc23)NC(=O)OCC(C)C)cc([N+](=O)[O-])c1O,10.3
7,OC(COc1ccccc1)CN(Cc1ccccc1)CC(O)COc1ccccc1 (stereo not shown),-9.08
8,CCOc1ccc2nc(NCCCNC(=O)c3cc(OC)c(OC)c(OC)c3)c(C#N)cc2c1,-51.3
9,COc1cccc(C(=O)N/N=C/c2ccc(OC3CSC3)cc2)c1,5.4
10,CCN(CC)CCC(=O)N1c2ccccc2CCc2ccc(NC(=O)OC)cc21.Cl,-8.57
11,CCOC(=O)N1CCN(Cc2nc(-c3ccc(C)cc3)no2)CC1,-17.6
12,CCC(=O)NCc1ccc2[nH]c(C)cc2c1,37
13,CCCCCCOc1ccc(/C(C)=N/NC2=NCCN2)cc1[N+](=O)[O-],-81.3
14,CCCNC(=O)c1oc2ccc3c(c2c1C)C=CC(C)(C)O3,0.704
15,CCOC(=O)CSc1ncc(-c2ccc([N+](=O)[O-])cc2)[nH]1,-61
16,COCCN(Cc1cc2cc3c(cc2nc1Cl)OCO3)C(=O)Nc1ccccc1OC,16.3
17,Cc1cc(NC(=O)c2cc(-c3ccco3)on2)n(-c2ccccc2)n1,-0.313
18,CCN(CC)S(=O)(=O)c1ccc(N2CCOCC2)c(NC(=O)c2ccc(NC(C)=O)cc2)c1,-0.15
19,CCc1nnc(NC(=O)CCS(=O)(=O)c2ccccc2)s1,23.8
20,O=C(NC(=O)c1ccccc1F)Nc1nc(-c2cccs2)cc(C(F)(F)F)n1,4.49
21,COc1ccc(C(=O)OCC(=O)Nc2sccc2C(N)=O)cc1OC,-0.284
22,COc1ccc2oc(=O)c(C(=O)N3CCc4ccccc43)cc2c1,15.8
23,COc1ccc(S(=O)(=O)Nc2cccc(-n3cnnn3)c2)cc1,1.11
24,COc1ccc(CNC(=O)C2=CC(c3ccc(OC)c(OC)c3)=NS(=O)(=O)N2C)cc1,-21.8
25,O=C(O)COCC(=O)NC1CCN(Cc2ccccc2)CC1,12.5

row,Compound,"hERG current change (%, negative = inhibition) at 10uM [%]"
1,COCCNC(=S)Nc1ccc2nc(N3CCN(C)CC3)cc(C)c2c1,8.03
2,CCOC(=O)C1CCCN(c2c(C(=O)c3ccccc3)cnc3ccc(OC)cc23)C1 (stereo not shown),-37.5
3,CN(CCc1ccccn1)Cc1ccc(Cl)c(Cl)c1,-36.3
4,O=C(C1CCCN(c2ncnc3c2nc2n3CCCCC2)C1)N1CCN(c2ccccc2)CC1 (stereo not shown),-74
5,CN(CC(=O)Nc1cccc(F)c1)CC(=O)N(C)CC(=O)Nc1ccccc1Br,-13.7
6,CCCCOc1ccc(C(C)(O)CCN2CCOCC2)cc1 (stereo not shown),-2.97
7,CCCn1c(CNC(=O)Cc2ccccc2)nc2ccccc21,-21.3
8,Cc1ccc2nc(N/N=C/c3ccccc3F)nc(-c3ccccc3)c2c1,0.778
9,COc1ccc(C(=O)N/C(=C/c2cccs2)C(=O)NN)cc1OC,13.7
10,CCOC(=O)c1cccc(NC(=O)CSc2nnc(-c3ccncc3)n2CCCOC)c1,-50.4
11,O=C(Nc1cccnc1)c1cc(-c2ccccc2)on1,5.06
12,CCCCOc1ccccc1C1NC(=O)NC(C)=C1C(=O)OCCOCC (stereo not shown),-8.27
13,CCOC(=O)c1c(S(=O)(=O)N2c3ccccc3CC2C)c(C)n(C)c1C (stereo not shown),13.1
14,Cc1noc(C)c1C(=O)NCCc1ccc(S(N)(=O)=O)cc1,-23.7
15,COCc1c(C(=O)N2CCN(c3ncccn3)CC2)oc2ccccc12,-7.68
16,CCN(CC)CCCn1c2c(c(SCC(=O)Nc3cccc4ccccc34)nc1=O)CCC2,-56.6
17,CCOC(=O)c1ccc(CSC(=N)N)o1,17.2
18,N#Cc1ccc(Cl)cc1NC(=O)COC(=O)[C@H](CCC(N)=O)NC(=O)c1ccc(F)cc1,1.75
19,COc1ccccc1C(=O)Nc1ccc2c(c1)nc(CN1CCN(C(C)=O)CC1)n2C,-80
20,CCOc1ccc(C(=O)NCCN2CCCCC2)c(OCC)c1,-23.1
21,CCc1cccc(NC(=O)C2CC2c2ccccc2)c1 (stereo not shown),14.5
22,CC(C)CC1c2[nH]c3ccccc3c2CCN1C(=O)CCC(=O)N(C)C (stereo not shown),3.88
23,COc1ccccc1NC(=O)C1=C(C)Nc2nnnn2C1c1ccncc1 (stereo not shown),-12.4
24,CC(C)=CCCC(C)CN1CCC(O)CC1 (stereo not shown),-2.96
25,COc1ccc(S(=O)(=O)N(C)CC(=O)NCCN2CCOCC2)cc1Cl,6.98

row,Compound,"hERG current change (%, negative = inhibition) at 10uM [%]"
1,Cc1nn(Cc2ccc(Cl)cc2)c(C)c1NC(=O)CCCn1nc(C)c([N+](=O)[O-])c1C,-64.5
2,CCN1CCN(CC(=O)Nc2sc3c(c2C#N)CCC(C)C3)CC1 (stereo not shown),-51.7
3,CC(NC(=O)C1CCN(S(=O)(=O)c2ccc3c(c2)NC(=O)CO3)CC1)c1ccccc1 (stereo not shown),-7.39
4,Fc1ccc(NC(=S)NC2CC3CCCC(C2)N3Cc2cccs2)cc1 (stereo not shown),-59.5
5,CCOC(=O)c1c(NC(=O)c2ccc(Cl)cc2)csc1C,-0.689
6,CCc1ccccc1NC(=O)CN(C)C(=O)CSc1nc2cc(Cl)ccc2s1,17.8
7,CN(Cc1c(C(=O)N/N=C/c2cccc(O)c2)nnn1-c1nonc1N)C1CCCCC1,-2.25
8,COC(=O)c1sccc1NC(=O)Nc1ccccc1OC,-41.4
9,CCCCNC(=O)N1CCN(c2ccccc2OCC)CC1,-0.115
10,O=C(CSc1nnc(-c2cnccn2)n1Cc1ccco1)c1ccc2ccccc2c1,-15.4
11,CN(CCN1CCOCC1)Cc1nc(-c2ccc(Cl)cc2)no1,-28.1
12,CCCCCc1ccc(CC(=O)O)cc1,11.4
13,Cc1ccc(CCn2c3c(c4ccccc42)CN(C)CC3)cn1,-3.74
14,COc1cc2c(cc1OC)CN(CC(=O)Nc1ccc(C#N)cc1)CC2,-63.1
15,O=C(OCC(=O)N(Cc1ccccc1)Cc1ccccc1)c1ccccc1NCCO,-15.4
16,CCN(CC)CCNC(=O)c1cc(S(=O)(=O)N2CCc3ccccc32)cn1C,-66.1
17,Cc1c(Cl)c([N+](=O)[O-])nn1Cc1ccc(C(=O)N/N=C\c2cc(Cl)ccc2O)o1,14.9
18,CCOc1ccc2[nH]c3c(NCCN(CC)CC)ncnc3c2c1,-71.6
19,O=C(Nc1cc(S(=O)(=O)N2CCOCC2)ccc1N1CCOCC1)c1ccc(S(=O)(=O)N2CCCCC2)cc1,-1.72
20,Cc1ccc(-n2nnc3c(=O)n(CC(=O)NCc4ccccc4)cnc32)cc1,-15.5
21,COc1cc(CNCCO)cc(Cl)c1OCc1ccc(Cl)cc1Cl.Cl,-7.34
22,COCC(=O)N1CCC(Oc2ccc(C(=O)NCc3cc(C(C)C)no3)cc2)CC1,-2.22
23,O=C(ON=C1CCN(c2ccc([N+](=O)[O-])cc2)CC1)c1ccccc1,-47.5
24,O=C1OC(Nc2cc(Br)cc3cccnc23)c2ccccc21 (stereo not shown),-9.92
25,N#Cc1cc([N+](=O)[O-])cnc1N(CCO)CCO,-1.1

row,Compound,"hERG current change (%, negative = inhibition) at 10uM [%]"
1,O=C(CCNc1ccc(Cc2ccncc2)cc1)c1ccc([N+](=O)[O-])cc1,-56.8
2,CCC(C)NC(=S)Nc1ccc2nc(N3CCOCC3)cc(C)c2c1 (stereo not shown),5.86
3,Cc1oc(-c2ccc(Cl)cc2)nc1CN1CCCC(C(=O)NCc2ccco2)C1 (stereo not shown),-71.9
4,CCOC(=O)Cn1nc(C)c(NC(=O)COc2ccc(C)c(C)c2)c1C,12.2
5,COc1ccccc1NC(=O)/C=C/c1ccc2c(c1)OCO2,-8.32
6,O=C1C(=O)N(CC2CCCO2)C(c2ccco2)/C1=C(/O)c1ccc(F)cc1 (stereo not shown),-13.4
7,CN(Cc1cccs1)C(=O)c1cc(S(=O)(=O)N2CCOCC2)ccc1N1CCCC1,-27.1
8,O=[N+]([O-])c1cc(-c2nnc(Nc3ccccc3)c3ccccc23)ccc1N1CCOCC1,-26.3
9,O=C(NC1CC1)C1=C[C@@H](c2ccc(Br)cc2)C[C@@H](OCc2ccc(CO)cc2)O1,-56.4
10,CC(C)C[C@H]1C(=O)N2CCC[C@H]2[C@]2(O)O[C@](NC(=O)C3C=C4c5cccc6[nH]c(Br)c(c56)C[C@H]4N(C)C3)(C(C)C)C(=O)N12.CS(=O)(=O)O (stereo partly shown),20.4
11,O=C(/C=C/c1ccccc1Cl)Nc1ccc(-c2nnc3n2CCCCC3)cc1,-6.47
12,Cc1ccc(-n2cc(CNCCc3cscn3)c(-c3ccc(F)cc3)n2)cc1,-59
13,COc1cc(C(=O)Nc2ccc3c(c2)OCCO3)ccc1OC(F)F,-5.02
14,Cn1c(N)c(C(=O)COC(=O)COc2ccc(C#N)cc2)c(=O)n(C)c1=O,-24
15,CCOC(=O)C1(Cc2cccc(F)c2)CCN(Cc2ccon2)CC1,3.48
16,CCCc1cc(=O)oc2c(C)c(OCC(=O)NC3CCN(Cc4ccccc4)CC3)ccc12,-51.4
17,COc1ccc(CCNC(=O)c2ccccc2C(=O)NCCc2ccc(OC)cc2)cc1,-12
18,COc1cnn(-c2ccc([N+](=O)[O-])cc2)c(=O)c1Cl,-2.52
19,CC1Sc2ccc(S(=O)(=O)N3CCN(c4cccc(Cl)c4)CC3)cc2NC1=O (stereo not shown),9.32
20,Cn1c(=O)c2c(nc(SCC(=O)O)n2Cc2cc3c(cc2Cl)OCO3)n(C)c1=O,6.88
21,O=C(NCCCc1ccccc1)c1cccc([N+](=O)[O-])c1,-23
22,O=C(Nc1ccc(Cl)cc1)Nc1cccnc1,-50.7
